We go through 14 compounds from PubChem BioAssay (Tox21).

The structures appear in SMILES notation. Records with an inconclusive call do not appear. Values without a mark were called inactive. Active and inactive are the calls of the source. Unless noted, calls follow the shape of the full dose curve.
% is scaled to controls: 0 for no effect and ±100 for the full control effect.

Sequence of Vitamin D3 receptor (Homo sapiens) (P11473 whole entry, looked up): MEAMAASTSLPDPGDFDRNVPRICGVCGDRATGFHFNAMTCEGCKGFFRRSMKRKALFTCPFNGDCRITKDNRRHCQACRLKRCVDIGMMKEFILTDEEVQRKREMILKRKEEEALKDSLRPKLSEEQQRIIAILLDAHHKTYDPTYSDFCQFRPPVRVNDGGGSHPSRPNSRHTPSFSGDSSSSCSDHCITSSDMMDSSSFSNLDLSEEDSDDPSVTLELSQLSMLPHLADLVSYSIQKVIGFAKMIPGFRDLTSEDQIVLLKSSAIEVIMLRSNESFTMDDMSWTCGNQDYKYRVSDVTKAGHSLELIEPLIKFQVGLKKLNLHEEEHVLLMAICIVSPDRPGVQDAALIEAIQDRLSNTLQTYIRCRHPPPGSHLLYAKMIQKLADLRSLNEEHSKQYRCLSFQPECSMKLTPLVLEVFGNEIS

One test addresses Vitamin D3 receptor (Homo sapiens) (UniProt P11473). Nature of the test: qHTS assay to identify small molecule agonists of the vitamin D receptor (VDR) signaling pathway (AID 743222). The note with it: HEK293T VDR-UAS-bla, beta-lactamase FRET ratio, 16 h; series mostly up to 63.5 µM; activation: at the top concentration. The method in brief: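 In VDR-bla cells, compound-induced beta-lactamase expression is quantified by FRET substrate fluorescence. Treatment lasts 16 h at 37C; substrate develops 2 h at room temperature.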
As to `CN(C)CCc1c[nH]c2ccc(O)cc12`, the “activation” value is -9.19% [at 81.1 µM].
The same measure, in the same setting: as for `O=C(O)c1cc[c]([Hg][Cl])cc1`, the figure is -11%.
Turning to `CC(C)(C)c1cc([N+](=O)[O-])cc(C(C)(C)C)c1O`, the “activation” value is -9.31%.
For the compound `O=C(O)COc1nc(Cl)c(Cl)cc1Cl`, the “activation” value was -9.47% [at 81.1 µM].
`O=c1ssc(Cl)c1Cl`: the “activation” value is 10.1%.
With `c1ccc2c(c1)OCC(C1=NCCN1)O2` (stereo not given), the “activation” value is -19.4%.
On the same count and under the same terms, next, `C[C@]12Cc3nonc3C[C@@H]1CC[C@@H]1[C@@H]2CC[C@@]2(C)[C@H]1CC[C@]2(C)O`: -24.9%; `Nc1ccc(Sc2ccc(N)cc2)cc1`: -1.34% [at 81.1 µM].
Still for that read-out and setting: next, `OC(c1ccc(Cl)cc1)(c1ccc(Cl)cc1)C(Cl)(Cl)Cl`: -0.298%; `Clc1ccc(CSC(Cn2ccnc2)c2ccc(Cl)cc2Cl)cc1` (stereo not given): -6.46%.
Same read-out and setting: as for `Oc1cc(Cl)c(Cl)c(Cl)c1`, the figure is -18.2%; as for `CC(C)[C@H](C(=O)OC(C#N)c1cccc(Oc2ccccc2)c1)c1ccc(OC(F)F)cc1` (stereo not given in full), 26.8%.

The target is the same in the next test. In words: qHTS assay to identify small molecule antagonists of the vitamin D receptor (VDR) signaling pathway (AID 743223; active = well fitted inhibition curve with a large enough effect in the signal ratio in the repeat runs, not every such curve was filed as active; the % refers to the signal ratio; also: potency is read from the fitted curve at half-maximal effect). The settings on record: VDR-UAS-bla HEK293T, beta-lactamase FRET ratio, 16 h; series mostly up to 61 µM; activity change, negative = inhibition: at the top concentration. The gist of the method: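 Inhibition of agonist-driven VDR signalling is scored in VDR-bla cells: 3 nM final 1alpha,25-dihydroxyvitamin D3 plus compound, 16 h at 37C, then beta-lactamase detection by FRET substrate fluorescence after 2 h.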
For the compound `CN(C)CCc1c[nH]c2ccc(O)cc12`, the “activity change, negative = inhibition” value was 0.193%.
Take `CC(C)CC(C)(c1ccc(O)cc1)c1ccc(O)cc1`: the Potency is 54.9 µM (active).
On to `S=C=Nc1cccc2ccccc12`, for which the “activity change, negative = inhibition” value was -13.2%.
